PINK1 expr mod = changes PINK1 expression; PINK1 immunofluorescence, high-content cytometry, 24 h; Potency, µM (highest dose often 76.6 µM), inactives show at the top dose activation (PINK1 increase), actives largely listed as activators; hit rate 0.2% among 410,000; AID 624263; active = well fitted activation curve with a large enough effect; inconclusive = small, poorly fitted or top-dose-only effect; cell line not stated here; note: % of control where 0% means no effect; nearly all actives have a fitted effect of over 65% in size
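Stable cell line, 250 cells/well, 12 h attachment; compounds pinned at 5 concentrations, 24 h; CCCP control. Fixed with nuclear dye, primary antibodies 12 h at 10 degrees C, secondary plus cell stain; laser-scanning cytometer read.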
TSG101-PTAP inh = blocks PTAP/TSG101 interaction to inhibit HIV-1 budding; Q99816; Fluorescence polarization, FITC-PTAP peptide / Tsg101 binding; Potency, µM (highest dose often 115 µM), for inactives: at the top dose activity change, negative = inhibition, usual class: inhibitors; 340,000 tested, under 10 active; active = well fitted inhibition curve with a large enough effect in the main read-out, with a control signal flat, not every such curve was filed as active; inconclusive = small, poorly fitted or top-dose-only effect, or effect the other way, or a change in a side signal; inactive = no such curve, though single readings can be large or run the other way; note: % of control where 0% means no effect
Target sequence (Q99816 whole entry, looked up): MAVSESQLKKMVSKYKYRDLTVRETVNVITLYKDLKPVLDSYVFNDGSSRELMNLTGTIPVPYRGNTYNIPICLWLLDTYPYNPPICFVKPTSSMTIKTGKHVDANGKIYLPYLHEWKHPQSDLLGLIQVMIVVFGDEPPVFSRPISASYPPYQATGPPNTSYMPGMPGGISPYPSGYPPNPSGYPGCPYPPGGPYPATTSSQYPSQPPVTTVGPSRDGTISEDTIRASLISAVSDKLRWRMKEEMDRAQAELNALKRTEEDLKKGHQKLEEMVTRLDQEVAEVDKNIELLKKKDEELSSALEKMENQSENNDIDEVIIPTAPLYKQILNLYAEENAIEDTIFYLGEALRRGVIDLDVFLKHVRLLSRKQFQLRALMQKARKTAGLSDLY
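Tsg101 binding domain (10 uM final) was mixed with compound and a FITC-labeled PTAP peptide (50 nM final) in HEPES pH 7.5 buffer with NaCl, Tween 20, EDTA and TCEP; fluorescence polarization was read after 20 min at r.t.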
MCF10A rerep = inducers of DNA re-replication in MCF 10A breast cells | AID 624296 | Potency, µM (highest dose often 46.1 µM), for inactives: at the highest dose activity, positive = re-replication, hits mostly activators | MCF 10A DNA re-replication, Hoechst nuclear intensity, 48 h | hit rate 2.9% among 350,000; note: % of control where 0% means no effect; nearly all actives have a fitted effect of over 50% in size
KB-3-1 cytotox = kills parental KB-3-1 adenocarcinoma cells; KB-3-1 viability, CellTiter-Glo ATP luminescence, 72 h; Potency, µM (top dose mostly 46.1 µM), hits mostly cytotoxic; hit rate 1.4% among 400,000; AID 1347075; note: % is set by controls: 0 for no effect and ±100 for the full control effect; nearly all actives have a fitted effect of over 60% in size
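72 h, 37 °C compound treatment of KB-3-1 parental cells; CellTiter-Glo added, 10 min, luminescence read. Data corrected against DMSO-only plates and normalized before curve fitting.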
SW480 rerep = inducers of DNA re-replication in SW480 colon cancer cells; SW480 DNA re-replication, Hoechst DNA content imaging, 48 h; Potency, µM (doses to about 46.1 µM), for inactives: top-dose re-replication activation, actives largely listed as activators; hit rate 1.8% among 340,000; AID 624297; note: % of control where 0% means no effect; nearly all actives have a fitted effect of over 55% in size
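Hoechst fluorescence of nuclei (405 nm excitation, 500-530 nm emission) measured by plate-scanning imager after 48 hr compound exposure at 37 C; re-replication scored as increased number of nuclei with elevated intensity.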
KB-V1 MDR tox = kills drug-selected multidrug resistant KB-V1 cells | hit rate 3.4% among 400,000 | KB-V1 MDR cells viability, CellTiter-Glo, 72 h | Potency, µM (series often up to 46.1 µM), actives largely listed as cytotoxic | AID 1347076; note: % is set by controls: 0 for no effect and ±100 for the full control effect; nearly all actives have a fitted effect of over 60% in size
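Readout: CellTiter-Glo luminescence, 10 min after addition. Cells: KB-V1 MDR subline, 72 h at 37 degrees C with compound. Analysis: corrected, normalized data fitted to concentration-effect curves.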
Starred values were filed as active, the others as inactive; i = inactive; u = inconclusive; x = not tested or not shown; ! = repeats disagree; [ ] = remark or other dose. An excerpt weighted towards active compounds, which were near 6.8% of everything screened. Unless noted, calls come from the whole dose curve; as a rule, active = well fitted curve in the direction sought with a large enough effect; inconclusive = small, poorly fitted or top-dose-only effect, or another doubt; inactive = no such curve, though single readings can be large; an effect the other way counts as inactive or inconclusive. Potency is the fitted concentration of half-maximal effect.

SMILES	PINK1 expr mod	TSG101-PTAP inh	MCF10A rerep	KB-3-1 cytotox	SW480 rerep	KB-V1 MDR tox
CN(C)C/C=C/C(O)(c1ccccc1)c1ccccc1	3%	-6%	16µM*	i	4%	i
CSc1cc2c(s1)c1cnn(Cc3cccc(N)c3)c(=O)c1n2C	x	x	x	i	x	i
COc1cccc(NC(=O)CN(C)C(=O)CSc2nc3ccccc3s2)c1	0%	1%	-1%	i	-2%	u
O=C(Nc1cccc(C(F)(F)F)c1)Nc1ccc(N2CCCC2)c(S(=O)(=O)Nc2ccccc2Cl)c1	u	-1%	4.6µM*	7.3µM*	u	8.2µM*
CCN1CCN(c2nc(N)c([N+](=O)[O-])c(Nc3cccc(C)c3)n2)CC1	1%	-1%	11%	u	-1%	3.3µM*
Cc1ccc(NC(=O)C(NC2CCCc3ccccc32)c2ccccc2)cc1Cl (centres undefined)	1%	1%	1.3µM*	u	u	i
Cc1ccc(C)c(N2CCN(S(=O)(=O)c3c(C(=O)N4CCC(C)CC4)c(C)n(C)c3C)CC2)c1	2%	x	x	x	x	x
Cc1ccc2[nH]c(-c3cccc(F)c3)cc(=O)c2c1	11%	-5%	1.2µM*	0.41µM*	0.82µM*	i
CCOC(=O)CS(=O)(=O)c1nc(-c2ccc(F)cc2)cc(C(F)(F)F)n1	-1%	-1%	3.7µM*	3.3µM*	21%	i
O=C(CCn1cccn1)Nc1ccc(Br)cc1F	0%	x	x	i	x	i
Cc1ccc2nc(N(CCN(C)C)C(=O)/C=C/c3cccs3)sc2c1	11%	-2%	26µM*	i	u	i
C=CCOc1c(/C=N\NC(N)=O)cccc1OC	-1%	-5%	12%	i	u	i
CCOC(=O)C1(Cc2ccc(Cl)cc2)CCN(Cc2cnc(N)nc2)CC1	1%	-3%	13%	i	u	i
O=C(Nc1ccc(Br)cc1)N1CCC(CN2CCCC2)CC1	1%	x	x	x	x	x
Cc1cc(C)c2c(n1)nn1c(C)c(CCC(=O)NCc3ccc(Cl)cc3)c(C)nc21	5%	x	x	i	x	i
O=C(/C=C/Nc1ccc(Oc2ccccc2Cl)cc1)c1ccco1	5%	0%	u	21µM*	u	u
Cn1nccc1C(=O)NCC1CCC2(CCN(Cc3ccc(-c4ccc(Cl)cc4)o3)CC2)O1 (centres undefined)	-1%	x	x	x	x	x
COc1cc(C(=O)NCCNc2nc3cc(C)ccc3cc2C#N)cc(OC)c1OC	2%	3%	11%	i	0%	i
COc1cc(CNc2nc(C)c([N+](=O)[O-])c(C)c2C#N)cc(OC)c1	-2%	-6%	6%	u	18%	7.3µM*
Fc1cccc(-c2cc3nc(-c4ccccc4)cc(N4CCC5(CC4)OCCO5)n3n2)c1	18%	-2%	14%	i	16%	i
COc1ccc(CNCCNC(=O)c2nonc2N)cc1OC	2%[38.3 µM]	-4%	16%	i	-3%	i
CN(C)CCCN(C(=O)CCc1ccccc1)c1nc2ccc(Cl)cc2s1	-4%	-3%	u	u	8%	23µM*
COc1ccccc1CNC(=O)C(CCSC)NC(=O)C1CCC(C)CC1 (centres undefined)	-1%	-5%	4%	i	-3%	4.1µM*
CCCNc1c(NS(=O)(=O)c2ccc(C3CCCCC3)cc2)c(=O)oc2ccccc12	2%	-4%	12µM*	i	u	i
Cc1cc(Cl)ccc1OCC(=O)N(Cc1ccco1)Cc1ccco1	-1%	x	x	x	x	x

Screening results: PubChem, National Center for Advancing Translational Sciences (NCATS)
